{"source": "PubChem BioAssay AID740", "about": "(SRMLSC, 2007)", "note": "Hit rate of the full screen: of about 96,000 compounds, about 65 (0.07%) were called active. Rule as the data show it: active = inhibition above about 25%; inactive = the rest. What follows is part of a selection rich in actives, with near analogues and random picks from the rest.", "data": [{"assay": "unspecified inhibition readout at 50 µM (AID 740)", "conditions": "unspecified screen; stronger effect = higher value", "values": [{"smiles": "O=C1Cc2ccccc2C(c2ccc(Br)cc2)N1", "note": "(stereo unspecified)", "inhibition": "inactive"}, {"smiles": "CCOC(=O)/C=C1\\SCC(=O)N1CC(=O)NC12CC3CC(CC(C3)C1)C2", "inhibition": "39.9% (active)"}, {"smiles": "Cc1ccccc1NS(=O)(=O)c1ccc(C2CNC(=O)C2)cc1", "note": "(stereo unspecified)", "inhibition": "0.38% (inactive)"}, {"smiles": "O=C(O)CSc1nnc(-c2ccncc2)n1-c1ccc(Cl)cc1", "inhibition": "inactive"}, {"smiles": "CC1CC(C)CN(C(=O)COc2ccc(-c3nnco3)cc2)C1", "note": "(stereo unspecified)", "inhibition": "inactive"}, {"smiles": "COc1ccc(-c2nc3nc(C)c(Cc4ccccc4)c(=O)n3[nH]2)cc1", "inhibition": "10.2% (inactive)"}, {"smiles": "c1ccc(CSc2nnnn2-c2cccc3ccccc23)nc1", "inhibition": "3.06% (inactive)"}, {"smiles": "COc1ccccc1Cn1c(=O)c2ccccc2n2c(SCc3csc(C)n3)nnc12", "inhibition": "0.93% (inactive)"}, {"smiles": "O=C(c1ccco1)N1N=C(c2cccs2)CC1c1ccc(F)cc1", "note": "(stereo unspecified)", "inhibition": "6.17% (inactive)"}, {"smiles": "COC(=O)CSc1nnc([C@H](Cc2ccccc2)NC(=O)OC(C)(C)C)o1", "inhibition": "0.67% (inactive)"}, {"smiles": "CC1CCCN(c2ccc(C(=O)NCc3cccs3)cn2)C1", "note": "(stereo unspecified)", "inhibition": "0.47% (inactive)"}, {"smiles": "O=C1NC2=C(C(=O)c3ccccc32)C(c2ccccc2)N1", "note": "(stereo unspecified)", "inhibition": "0.35% (inactive)"}, {"smiles": "CCc1ccc(/C=C/C(=O)c2c(C)cc(C)[nH]c2=O)cc1", "inhibition": "24.9% (inactive)"}, {"smiles": "COc1ccc(OC)c(-n2c(SCC(N)=O)nnc2-c2c[nH]c3ccccc23)c1", "inhibition": "1.03% (inactive)"}, {"smiles": "NC(=O)CSc1nnc2sc3ccccc3n12", "inhibition": "20.1% (inactive)"}, {"smiles": "Cc1nc2nc(-c3ccc(Cl)cc3)[nH]n2c(=O)c1Cc1ccccc1", "inhibition": "2.76% (inactive)"}, {"smiles": "COc1ccc(NC(=O)N2CCn3c2nc2ccccc23)cc1", "inhibition": "1.52% (inactive)"}, {"smiles": "O=C(Nc1ccc2nc3n(c(=O)c2c1)CCCCC3)c1ccccn1", "inhibition": "2.45% (inactive)"}, {"smiles": "CCS(=O)(=O)c1ccc2oc(SCC(=O)NCCC3=CCCCC3)nc2c1", "inhibition": "10.4% (inactive)"}, {"smiles": "S=C(Nc1ccccc1)N1CCn2c1nc1ccccc12", "inhibition": "69.1% (active)"}, {"smiles": "CN1CCN(S(=O)(=O)c2ccc(NC(=O)Cc3cccs3)cc2)CC1", "inhibition": "inactive"}, {"smiles": "COc1ccc(C2C3=C(N=C4SCC(=O)N42)c2ccccc2CC3)cc1", "note": "(stereo unspecified)", "inhibition": "1.1% (inactive)"}, {"smiles": "Cc1cc(Oc2ccc(C#N)cc2)nc(N2CCOCC2)n1", "inhibition": "inactive"}, {"smiles": "Cc1nc2ccc(NC(=O)C3CCN(S(=O)(=O)c4cccs4)CC3)cc2s1", "inhibition": "30.7% (active)"}, {"smiles": "Cc1c(C(=O)Nc2ccncc2)oc2ccccc12", "inhibition": "inactive"}, {"smiles": "COCCSc1ccccc1C(=O)N1CCOCC1", "inhibition": "inactive"}, {"smiles": "CC(C)CCNC(=O)C(c1cccs1)N(CC1CCCO1)C(=O)Cn1nnc2ccccc21", "note": "(stereo unspecified)", "inhibition": "inactive"}, {"smiles": "Cc1sc(-c2ccccn2)nc1OC(=O)c1ccc(Cl)cc1", "inhibition": "inactive"}, {"smiles": "COc1cc(C2C(C#N)=C(C)NC3=C2C(=O)c2ccccc23)cc(OC)c1OC", "note": "(stereo unspecified)", "inhibition": "3.83% (inactive)"}, {"smiles": "Cn1ccnc1SC(=O)N1c2ccccc2Sc2ccccc21", "inhibition": "inactive"}, {"smiles": "Cc1nnc(SC(=O)N2c3ccccc3Sc3ccccc32)s1", "inhibition": "30% (active)"}, {"smiles": "O=C(C1CCN(C2CC(=O)N(c3cccc(Cl)c3)C2=O)CC1)N1CCCC1", "note": "(stereo unspecified)", "inhibition": "0.33% (inactive)"}, {"smiles": "Cc1ccc(-c2csc3ncn(/N=C/N(C)C)c(=O)c23)o1", "inhibition": "0.16% (inactive)"}, {"smiles": "O=C1NC2=C(CCc3ccccc32)C(c2ccc(Br)cc2)N1", "note": "(stereo unspecified)", "inhibition": "70.4% (active)"}, {"smiles": "Cc1cc(C)cc(C(=O)N(c2ccccn2)C(C)c2ccco2)c1", "note": "(stereo unspecified)", "inhibition": "0.71% (inactive)"}, {"smiles": "CC(=O)Nc1cc(C(C)C)c(O)c(C(C)C)c1", "inhibition": "0.28% (inactive)"}, {"smiles": "Cc1ccc(C2NC(=O)Cc3ccccc32)cc1", "note": "(stereo unspecified)", "inhibition": "0.52% (inactive)"}, {"smiles": "Cc1ccc(/C=C2/SC(=S)N(CC(=O)Nc3ncc(Cc4ccc(C)cc4)s3)C2=O)cc1", "inhibition": "0.58% (inactive)"}, {"smiles": "CC#CCCC(=O)N1C=Cc2ccccc2C1C#N", "note": "(stereo unspecified)", "inhibition": "inactive"}, {"smiles": "Cc1ccc2c(C)c(C(=O)Nc3cccnc3)oc2c1", "inhibition": "90.2% (active)"}, {"smiles": "Cn1c2ccccc2c(=O)c2c(=O)n(C3CCCCC3)c(-c3cccs3)nc21", "inhibition": "47.1% (active)"}, {"smiles": "O=C(c1cc(-c2ccc(Cl)cc2)n(-c2ccc(Cl)cc2Cl)n1)N1CCOCC1", "inhibition": "27.9% (active)"}, {"smiles": "CCN(CC)c1ccc(NC(=O)c2cc(Cl)ccc2OC)cc1", "inhibition": "inactive"}, {"smiles": "COC(=O)Cn1cc(C(=O)OC)c2ccccc21", "inhibition": "inactive"}, {"smiles": "O=C(O)c1ccc(CSCc2ccccc2F)o1", "inhibition": "inactive"}, {"smiles": "Cc1nnc(SCC(=O)N2c3ccccc3Sc3ccccc32)n1N", "inhibition": "0.91% (inactive)"}, {"smiles": "CC(C)(C)c1ccc(OCCn2ccccc2=O)cc1", "inhibition": "25.3% (active)"}, {"smiles": "CC1CCCN(C(=O)Nc2cccc(NC(=O)N3CCCC(C)C3C)c2)C1C", "note": "(stereo unspecified)", "inhibition": "0.11% (inactive)"}, {"smiles": "COCCCNC(=O)CCn1c(=O)c2ccccc2n(CC(=O)Nc2c(C)cccc2C)c1=O", "inhibition": "1.13% (inactive)"}, {"smiles": "CCOc1ccc(NC(=O)NCCCN2CCCC2)cc1", "inhibition": "0.93% (inactive)"}, {"smiles": "CCOC(=O)C1C(=O)NC(c2ccccc2)=NC1c1ccc(C(C)C)cc1", "note": "(stereo unspecified)", "inhibition": "1.01% (inactive)"}, {"smiles": "COc1cccc(-c2nc(CS(=O)(=O)CC(=O)N3CCc4ccccc43)c(C)o2)c1", "inhibition": "inactive"}, {"smiles": "Cc1cc(C)n(S(=O)(=O)Cc2ccccc2)n1", "inhibition": "0.57% (inactive)"}, {"smiles": "COc1ccc([C@H]2[C@H](C(=O)C(C)(C)C)N3N=Cc4ccccc4C3[C@]23N=C(c2ccccc2)OC3=O)cc1", "note": "(stereo partly specified)", "inhibition": "inactive"}, {"smiles": "CCCn1ncc(C(=O)O)c1C", "inhibition": "0.49% (inactive)"}, {"smiles": "CCOC(=O)CN(C(=O)Cn1nnc2ccccc21)C(C(=O)NCCOC)c1ccccc1", "note": "(stereo unspecified)", "inhibition": "inactive"}, {"smiles": "CC(C)c1cc(NC(=O)C(C)(C)C)cc(C(C)C)c1O", "inhibition": "0.31% (inactive)"}, {"smiles": "Cc1cc(NS(=O)(=O)c2ccc(NC(=O)c3cc(-c4cccnc4)nc4ccc(Cl)cc34)cc2)no1", "inhibition": "2.18% (inactive)"}, {"smiles": "COc1c(C(C)C)cc(NC(C)=O)cc1C(C)C", "inhibition": "87.4% (active)"}, {"smiles": "O=C(CSc1ccc2nnc(-c3ccncc3)n2n1)NCc1ccco1", "inhibition": "28.9% (active)"}, {"smiles": "CN1CCN(c2nc(-c3ccc(Br)cc3)nnc2-c2ccccc2)CC1", "inhibition": "inactive"}, {"smiles": "CCCCCn1c(=O)c(C(=O)Nc2c(C)n(C)n(-c3ccccc3)c2=O)c(O)c2ccccc21", "inhibition": "34.4% (active)"}, {"smiles": "CC(NC(=O)c1ccc(NS(C)(=O)=O)cc1)c1ccccc1", "note": "(stereo unspecified)", "inhibition": "1.26% (inactive)"}, {"smiles": "O=C1CSC(=S)N1Cc1cccnc1", "inhibition": "28.6% (active)"}, {"smiles": "Cc1nc(SCC(=O)c2ccccc2)n[nH]1", "inhibition": "0.25% (inactive)"}, {"smiles": "COCCN1C(=O)C(CC(=O)Nc2ccc(C(=O)O)cc2)SC1=Nc1ccccc1", "note": "(stereo unspecified)", "inhibition": "0.58% (inactive)"}]}]}
